# LAP4-GFP MLPCN: modulators of LAP4-GFP expression in yeast, primary screen, S. cerevisiae, multiplex flow cytometry, MLPCN library; GFP response vs DMSO, % at 10 µM; 3 h; median GFP as percent of DMSO wells; hit rate 0.34% among 320,000;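 active = GFP response vs DMSO above a set limit, about the screen mean plus 3 SD, cut at about 150% in these data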
# MEP2-GFP yeast: modulators of MEP2-GFP levels in yeast, primary screen, S. cerevisiae, multiplex flow cytometry, MLPCN library. GFP response vs DMSO, % at 10 µM. AID 2016, 2009. S. cerevisiae MEP2-GFP strain, 3 h; 100% = DMSO control level. hit rate 0.51% among 330,000;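 active = GFP response versus DMSO above a set limit, roughly screen mean plus 3 SD, cut at about 180% in these data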;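 note: median GFP fluorescence of the barcode-gated MEP2-GFP cells per well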
# CIT2 TOR yeast: modulators of CIT2-GFP expression in yeast, primary screen, S. cerevisiae, GFP fusion, multiplex flow cytometry, MLPCN library. hit rate 0.065% among 320,000. AID 2029, 2009. GFP response vs DMSO, % at 10 µM. S. cerevisiae CIT2-GFP strain, 3 h; 100 means same as DMSO wells;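 active = GFP response relative to DMSO above a set limit, near the screen mean plus 3 SD, cut at about 150% in these data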;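 note: ratio of well median GFP fluorescence to mean of DMSO wells on the plate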
# RPL19A TOR yeast: RPL19A-GFP expression modulators in yeast, primary screen, cell-based, S. cerevisiae, multiplex flow cytometry, MLPCN; S. cerevisiae RPL19A-GFP strain, 3 h; stronger effect = lower value; percent response vs DMSO, % at 10 µM; hit rate 0.3% among 330,000; AID 2025, 2009;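 active = percent response vs DMSO below 50%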;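 note: median channel GFP fluorescence of the barcoded RPL19A-GFP strain; ratio of sample median GFP to plate DMSO average so 100% = DMSO; lower means less RPL19A-GFP as with rapamycin TOR inhibition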
# AGP1-GFP MLPCN: modulators of AGP1-GFP expression in yeast TOR pathway, primary screen, cell-based, multiplex flow cytometry, S. cerevisiae, MLPCN library | GFP response vs DMSO, % at 10 µM | hit rate 0.02% among 320,000 | AID 2066, 2009 | 3 h; GFP as percent of DMSO wells;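 active = GFP response relative to DMSO above a set limit, near screen average plus 3 SD, cut at about 150% in these data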;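 note: median GFP channel fluorescence of the gated AGP1 strain per well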
# LAP4 cherry2: LAP4-GFP expression modulators in yeast, confirmation, cell-based, second cherry pick, flow cytometry. shares compounds with LAP4-GFP MLPCN. S. cerevisiae LAP4-GFP strain, 3 h. GFP response vs DMSO, % at 10 µM. hit rate 20% among 590;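 active = GFP signal as percent of the solvent control above about 150%, meaning raised reporter expression, limit read from the data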;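 note: ratio of well median GFP fluorescence to plate DMSO mean so 100% = DMSO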
# MEP2 cherry2: modulators of MEP2-GFP levels in yeast, confirmation, S. cerevisiae, flow cytometry GFP, second cherry picks; hit rate 10% among 590; shares compounds with LAP4-GFP MLPCN; S. cerevisiae MEP2-GFP strain, 3 h; GFP response vs DMSO, % at 10 µM;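 active = GFP signal above 150% of the solvent control wells, that is a rise of more than half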;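 note: median channel GFP fluorescence of all gated yeast cells per well; ratio of median GFP to plate DMSO average so 100% = DMSO level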
# RPL19A-GFP pick2: RPL19A-GFP modulators in TOR pathway yeast, confirmation, cell-based, S. cerevisiae, flow cytometry, second cherry pick. shares compounds with LAP4-GFP MLPCN. S. cerevisiae RPL19A-GFP strain, 3 h; stronger effect = lower value; 100% means same as DMSO wells. GFP response vs DMSO, % at 10 µM. hit rate 3% among 590;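 active = under 65% GFP response relative to DMSO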;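 note: median GFP channel fluorescence per well over the all cells gate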
# CIT2 GFP CP2: modulators of CIT2-GFP expression in yeast, confirmation, flow cytometry, second cherry pick, single plex. shares compounds with LAP4-GFP MLPCN. S. cerevisiae CIT2-GFP strain, 3 h; DMSO control wells read 100%. GFP response vs DMSO, % at 10 µM. hit rate 8% among 590. AID 2624, 2010;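 active = GFP response vs DMSO above about 150%, limit read from the data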;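 note: median green fluorescence per well over all gated yeast cells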
# AGP1 GFP CP2: AGP1-GFP expression modulators, hit retest, confirmation, cell-based, flow cytometry, S. cerevisiae, cherry pick set 2 | shares compounds with LAP4-GFP MLPCN | S. cerevisiae AGP1-GFP strain, 3 h | percent response vs DMSO, % at 10 µM | 590 tested, under 10 active;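 active = over 150 percent of DMSO response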;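 note: median GFP channel fluorescence over all cells without mother daughter split; sample median GFP divided by mean DMSO control so 100% equals DMSO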
# Yeast autofluor: compound autofluorescence in yeast s288c, dose response, artefact control for yeast TOR pathway GFP screen, s288c strain; 610 tested, under 10 active; shares compounds with LAP4-GFP MLPCN; S. cerevisiae s288c, 520 nm autofluorescence, flow cytometry, 3 h; stronger effect = higher value; zero means same as solvent-only cells; AID 2757, 2010; fluorescence change (kMESF span) at 33 µM;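 active = fluorescence span over the dose series, or activity score, above about 33, limit read from the data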
# * hit, by the source's call; · = no result shown. Rows were chosen to be rich in hits. Some 0.89% of all compounds tested hit in one or more screens of this group.
SMILES,LAP4-GFP MLPCN,MEP2-GFP yeast,CIT2 TOR yeast,RPL19A TOR yeast,AGP1-GFP MLPCN,LAP4 cherry2,MEP2 cherry2,RPL19A-GFP pick2,CIT2 GFP CP2,AGP1 GFP CP2,Yeast autofluor
Cc1ccc(/C=C2\C(=O)NC(=S)N(c3ccc(F)cc3)C2=O)s1,237.4*,95.7,65.7,80.7,81.1,199.0*,119.8,91.6,115.3,98.4,-0.2
CCC(=NCCCN(C)C)c1c(O)n(-c2ccc(OC)cc2)c(=O)[nH]c1=O,155.9*,100.0,92.1,81.8,107.9,100.2,106.5,100.6,100.1,98.6,·
COc1ccc(N2C(=O)/C(=C/c3cccs3)C(=O)NC2=S)cc1,89.9,76.5,84.3,62.9,68.8,111.5,128.1,63.5*,72.4,64.4,-0.5
COc1ccc(-n2c(/C=C/c3ccc(O)c(OC)c3)nc3ccccc3c2=O)cc1,103.2,110.2,96.2,102.6,98.3,·,·,·,·,·,·
CN(C)C(=O)Oc1ccc(Cl)c2cccnc12,101.0,94.0,96.0,89.1,·,·,·,·,·,·,·
CN(C)C(=O)Oc1ccnc2cc(Cl)ccc12,101.5,96.9,94.0,94.9,105.2,99.0,94.8,99.6,105.2,99.9,0.1
Cc1ccc(/C=C2\C(=O)NC(=S)N(c3ccccc3F)C2=O)s1,82.9,90.7,59.8,56.1,61.8,110.6,126.5,64.5*,69.0,67.6,-0.81
CCOC(=O)C1CCN(/C=C2/C(=O)NC(=S)N(c3ccccc3F)C2=O)CC1,90.5,103.1,103.6,109.5,101.9,·,·,·,·,·,·
O=P(NS(=O)(=O)c1ccccc1)(Oc1ccccc1)Oc1ccccc1,77.0,95.5,86.6,117.0,81.8,·,·,·,·,·,·
COc1cc(C)c(CNCCc2c[nH]c3ccccc23)cc1C,96.8,101.2,101.7,104.4,105.1,·,·,·,·,·,·
C=CCN1C(=O)NC(=O)/C(=C/c2cc3c4c(c2)CCCN4CCC3)C1=O,95.5,104.5,85.2,105.0,99.6,·,·,·,·,·,·
COc1cc(/C=C/[N+](=O)[O-])ccc1O,244.5*,85.5,76.6,88.1,79.5,191.3*,131.4,92.9,132.3,119.5,0.2
CCC(=NC1CC1)c1c(O)n(-c2ccc(OC)cc2)c(=O)[nH]c1=O,102.7,106.9,107.3,104.8,104.6,·,·,·,·,·,·

# Compound activity: PubChem BioAssay, NMMLSC
